# Screening results from PubChem.
# An excerpt weighted towards active compounds, which were near 3.9% of everything screened.
# TGFb SMAD3 inh – qHTS for Inhibitors of TGF-b. Potency, µM (top dose mostly 46.1 µM), for the others: at the highest dose activity, negative = inhibition, hits mostly inhibitors. AID 588855, 2011. hit rate 1.2% among 410,000. HepG2 CAGA-GFP TGF-b/SMAD3 reporter, GFP fluorescence, 18 h; TGF-beta stimulated, 500 pg/mL final; also: % is scaled to controls: 0 for no effect and ±100 for the full control effect; nearly all actives have a fitted effect of over 65% in size
#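 HEPG2 CAGA-GFP, 1000 cells/well; 2 h settle, 37 C; cpd via pin tool; TGF-b 500 pg/mL final; 18 h, 37 C; GFP imaging ex488/em500-530; %Activity normalised to -TGF-b and +DMSO controls; CRC fit, curve class.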
# ATXN2 expr inh – Primary qHTS for Inhibitors of ATXN expression; AID 1745845, 2022; Potency, µM (titrated, usually from 57 µM), inactives show at the top dose activity change, negative = inhibition, usual class: inhibitors; hit rate 0.72% among 360,000; HEK-293 ATXN2-luciferase reporter, luminescence, 24 h; also: % is scaled to controls: 0 for no effect and ±100 for the full control effect; nearly all actives have a fitted effect of over 55% in size
#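 ATXN2-luciferase reporter cells (luciferase flanked by upstream and downstream ATXN2 gene portions) were treated 24 h at 37 °C with compounds at up to 57 uM. SteadyGlo luminescence gave expression; GF-AFC fluorescence gave viability.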
# HepG2 tox-1 – qHTS for Inhibitors of TGF-b: Cytotox Counterscreen | HepG2 CAGA-GFP viability, ATP luminescence, 18 h | Potency, µM (highest dose often 46.1 µM), for the others: top-dose activity change, negative = cytotoxicity, hits mostly cytotoxic | hit rate 0.76% among 410,000
#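 CellTiter-Glo luminescence gave cytotoxicity after 18 hours at 37 degrees C. The cells were HepG2 CAGA-GFP in 1% FBS DMEM, stimulated with 500 pg/mL TGF-beta after compound addition. %Activity was normalised to no-cell wells (complete cell-killing) and DMSO (no toxicity), and curves were fitted and classified.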
# ATXN viability – Viability Counterscreen for Primary qHTS for Inhibitors of ATXN expression | S2 cells (HEK-293 line with an ATXN2-luciferase reporter) viability, CellTiter-Fluor protease fluorescence, 24 h | Potency, µM (highest dose often 56.7 µM), usual class: cytotoxic | hit rate 0.49% among 400,000 | AID 651635, 2014; also: nearly all actives have a fitted effect of over 40% in size
# HT1080-NT tox – qHTS for induction of synthetic lethality in tumor cells producing 2HG: qHTS for the HT-1080-NT fibrosarcoma cell line. hit rate 1.6% among 360,000. HT-1080-NT fibrosarcoma viability, CellTiter-Glo ATP luminescence, 48 h. Potency, µM (series often up to 46.1 µM), for inactives: top-dose activity, negative = less viability, usual class: cytotoxic;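 also: NT is the 2HG producing partner of a matched IDH1 knockdown line; 0% = DMSO-treated cells and -100% = media-only wells without cells; nearly all actives have a fitted effect of over 55% in size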
#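 HT-1080-NT; 750 cells/well; 5% FBS RPMI; 48 h compound, 37 degrees C; CellTiter-Glo luminescence; curve fitting and curve-class assignment.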
# HT1080 IDH1KD tx – qHTS for induction of synthetic lethality in tumor cells producing 2HG: qHTS for the HT-1080-IDH1KD cell line; HT-1080 IDH1 knockdown viability, ATP luminescence, 48 h; Potency, µM (doses to about 46.1 µM), without a hit: at the highest dose activity, negative = toxicity, most hits filed as cytotoxic; hit rate 2% among 360,000; AID 686971, 2013;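 also: 0% = DMSO wells and -100% = cell-free medium wells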
#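 Viability of IDH1-knockdown HT-1080 fibrosarcoma cells was assessed by CellTiter-Glo after 48 h at 37 °C with titrated compound; concentration-effect curves were classified by fit quality and response size.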
# TGFb confirm – qHTS for Inhibitors of TGF-b: Confirmation of Cherry Picks. shares compounds with TGFb SMAD3 inh. HepG2 CAGA-GFP TGF-b reporter, GFP fluorescence, 18 h; cells stimulated with TGF-beta, 500 pg/mL. Potency, µM (top dose mostly 46.1 µM), for inactives: top-dose activity, negative = inhibition, hits mostly inhibitors. hit rate 63% among 1,600; also: % is scaled to controls: 0 for no effect and ±100 for the full control effect; nearly all actives have a fitted effect of over 65% in size
# HepG2 tox-2 – qHTS for Inhibitors of TGF-b: Cytotox Counterscreen for Cherry Picks. shares compounds with TGFb SMAD3 inh. HepG2 CAGA-GFP viability, ATP luminescence, 18 h; cells stimulated with TGF-beta, 500 pg/mL. Potency, µM (top dose mostly 46.1 µM), without a hit: at the top dose activity, negative = cytotoxicity, hits mostly inhibitors. hit rate 27% among 1,600. AID 720535, 2013; also: % is scaled to controls: 0 for no effect and ±100 for the full control effect; nearly all actives have a fitted effect of over 70% in size
# CCL64 TGFb inh – qHTS for Inhibitors of TGF-b: CCL64 Cells Orthogonal Assay for Cherry Picks; CCL64 CAGA-GFP reporter, TGF-b stimulated, GFP fluorescence, 18 h; shares compounds with TGFb SMAD3 inh; AID 720536, 2013; Potency, µM (series often up to 46.1 µM), for inactives: top-dose activity, negative = inhibition, actives largely listed as inhibitors; hit rate 41% among 1,600; also: nearly all actives have a fitted effect of over 65% in size
# TGFb COP inh – qHTS for Inhibitors of TGF-b: Hit Validation in HepG2 Cells using COP promoter; Potency, µM (series often up to 46.1 µM), for the others: at the highest dose activity, negative = inhibition, hits mostly inhibitors; HepG2 COP-GFP TGF-b reporter, GFP fluorescence, 18 h; cells stimulated by added recombinant TGF-beta; AID 720537, 2013; shares compounds with TGFb SMAD3 inh; hit rate 3% among 1,600; also: nearly all actives have a fitted effect of over 70% in size
# * = called active by the depositor; i = inactive; ? = inconclusive; . = no result given; ! = not confirmed by another sample; [ ] = remark or other dose. Calls follow the shape of the dose curve; as a rule, active = well fitted curve in the direction sought with a large enough effect; inconclusive = small, poorly fitted or top-dose-only effect, or another doubt; inactive = no such curve, though single readings can be large; an effect the other way counts as inactive or inconclusive. Potency is read from the fitted curve at half-maximal effect.
SMILES,TGFb SMAD3 inh,ATXN2 expr inh,HepG2 tox-1,ATXN viability,HT1080-NT tox,HT1080 IDH1KD tx,others
O=C(Cn1cncn1)N1CCOc2ccc(CN3CCN(c4ccccc4)CC3)cc2C1,.,.,.,i,.,.,
O=CNc1cc(-c2ccoc2)cn2c(-c3ccc(F)cc3)cnc12,10µM*,6%,-12%,i,-21%,?,TGFb confirm=?;HepG2 tox-2=-21%;CCL64 TGFb inh=?;TGFb COP inh=26%
COc1ccc(C[C@H](N)C(=O)N[C@H]2[C@@H](O)[C@H](n3cnc4c(N(C)C)ncnc43)O[C@@H]2CO)cc1,3.2µM*,0.4µM*,-80%,0.71µM*,4%,11%,TGFb confirm=5.2µM*;HepG2 tox-2=2.1µM*;CCL64 TGFb inh=2.9µM*;TGFb COP inh=?
Cc1ccnc(NC(=S)N2CCN(c3cccc(C(F)(F)F)c3)CC2)c1,13µM*,?,-23%,?,?,?,TGFb confirm=7.3µM*;HepG2 tox-2=13µM*;CCL64 TGFb inh=-15%;TGFb COP inh=30%
Cc1ccc(NC(=O)C2(C)CCN2C(=O)c2ccccc2CCc2ccccc2)cc1C (stereo unspecified),2%,-33%,-23%,i,-27%,-25%,
COc1ccc(S(=O)(=O)N2CCCCCC2)cc1C(=O)N(C)Cc1ccc(Cl)cc1Cl,16µM*,?,0%,?,?,?,TGFb confirm=18µM*;HepG2 tox-2=-19%;CCL64 TGFb inh=?;TGFb COP inh=31%
CCNc1nc(N)c(C(=O)c2ccc(Cl)s2)s1,13µM*,43%,-1%,i,-11%,-13%,TGFb confirm=6.5µM*;HepG2 tox-2=?;CCL64 TGFb inh=?;TGFb COP inh=15%
C[C@H](CO)N1C[C@H](C)[C@@H](CN(C)S(=O)(=O)c2ccccc2)Oc2c(NC(=O)Nc3ccc(C(F)(F)F)cc3)cccc2C1=O,10µM*,?,-29%,?,?,?,TGFb confirm=21µM*;HepG2 tox-2=?;CCL64 TGFb inh=?;TGFb COP inh=12%
COc1ccc(-c2noc(C3CC(=O)N(c4ccc(C)c(F)c4)C3)n2)c(OC)c1 (stereo unspecified),?,-11%,-37%,i,.,.,
COc1cc(-c2cc(NC=O)c3ncc(-c4ccc(F)cc4)n3c2)cc(OC)c1OC,26%,-31%,-17%,?,?,?,
Brc1cc(Br)c2ncnc(N3CCCCC3)c2c1,6.3µM*,-23%,-40%,i,9.2µM*,?,TGFb confirm=9.2µM*;HepG2 tox-2=4.1µM*;CCL64 TGFb inh=?;TGFb COP inh=42%
Cc1nc(N2N=C3/C(=C/c4ccc(F)cc4)CCCC3C2c2ccc(F)cc2)sc1C(=O)N(C)C (stereo unspecified),13µM*,?,-15%,.,4%,-1%,TGFb confirm=23µM*;HepG2 tox-2=?;CCL64 TGFb inh=?;TGFb COP inh=30%
CSc1ccccc1NC(=O)C(C)N(C)CC(=O)N1CCN(Cc2ccccc2)CC1 (stereo unspecified),?,-18%,1%,i,1%,9%,TGFb confirm=?;HepG2 tox-2=0%;CCL64 TGFb inh=5%;TGFb COP inh=4%
CC(C)C(=O)N1CCN(c2ccc(NC(=O)c3ccc([N+](=O)[O-])o3)cc2)CC1,?,15%,-37%,i,12µM*,7.3µM*,TGFb confirm=5.8µM*;HepG2 tox-2=10µM*;CCL64 TGFb inh=?;TGFb COP inh=-22%
Cc1ccccc1CS(=O)(=O)c1nnc([C@H](CC(C)C)NC(=O)OC(C)(C)C)o1,5µM*,?,-90%,?,11µM*,4µM*,TGFb confirm=3.7µM*;HepG2 tox-2=?;CCL64 TGFb inh=5.8µM*;TGFb COP inh=?
CCN(c1cccc(C)c1)S(=O)(=O)c1cc(Br)cc2c1N(C(C)=O)C(C)C2 (stereo unspecified),?,?,-14%,?,.,.,
CCOC(=O)c1ccc(NC(=O)c2nc(S(=O)(=O)Cc3ccccc3)ncc2Cl)cc1,3.5µM*,?,6.3µM*!,20µM*,5.8µM*,2.9µM*,TGFb confirm=4.6µM*;HepG2 tox-2=6.5µM*;CCL64 TGFb inh=2.3µM*;TGFb COP inh=13µM*
CCOC(=O)C1CCCN(C(=O)Cc2ccc(C)cc2)C1 (stereo unspecified),10µM*,-16%,4%,i,15%,19%,TGFb confirm=-7%;HepG2 tox-2=-2%;CCL64 TGFb inh=24%;TGFb COP inh=-10%
Cc1ccccc1NS(=O)(=O)c1cc(C(=O)NCCC2=CCCCC2)ccc1C,?,?,-16%,?,?,9%[9.24 µM],
NS(=O)(=O)c1ccc(NC(=O)c2nc(S(=O)(=O)Cc3ccccc3F)ncc2Cl)cc1,?,.,-41%,.,.,.,
CCCn1nc2cc(C(=O)NCCc3cccs3)ccc2c1OCC,?,49%,-12%,i,3%,12%,TGFb confirm=-26%;HepG2 tox-2=-5%;CCL64 TGFb inh=-22%;TGFb COP inh=-11%
Cc1nc(C)c(-c2csc(Nc3cccc(O)c3)n2)s1,-6%,-3%,-8%,?,?,?,
CN(c1ccccc1)S(=O)(=O)c1ccc(NC(=O)c2nc(S(C)(=O)=O)ncc2Cl)cc1,5.6µM*,14µM*,5.6µM*,16µM*,?,12µM*,TGFb confirm=2.9µM*;HepG2 tox-2=4.1µM*;CCL64 TGFb inh=1.8µM*;TGFb COP inh=6.5µM*
CC(=O)c1ccc(Nc2nc(-c3ccccc3)nc3ccccc23)cc1,-6%,-26%,-22%,?,?,-20%,TGFb confirm=-11%;HepG2 tox-2=-10%;CCL64 TGFb inh=-6%;TGFb COP inh=-18%
CC(/C=N/NC(=O)c1cc(-c2ccccc2)nc2ccccc12)=C\c1ccco1,?,8%,-32%,i,?,?,
CCSc1nnc(NC(=O)Nc2cccc(C)c2)s1,7.9µM*,-7%,-25%,i,-21%,-27%,TGFb confirm=?;HepG2 tox-2=?;CCL64 TGFb inh=?;TGFb COP inh=21%
Cc1cccc(C)c1N(CC(=O)Nc1cc(Cl)ccc1Oc1ccccc1)S(C)(=O)=O,?,-10%,14%,i,-3%,-10%,TGFb confirm=?;HepG2 tox-2=-17%;CCL64 TGFb inh=-24%;TGFb COP inh=1%
CN(C)CCN(C(=O)c1ccc2ccccc2c1)c1nc2cc3c(cc2s1)OCCO3,-22%,15%,-25%,i,-4%,-4%,
C[C@@H](N)C(=O)N[C@H]1CCC2C3CC=C4C[C@@H](O)CC[C@]4(C)C3CC[C@@]21C (stereo partly specified),25%,1%,-13%,i,-5%,-6%,
COc1ccc(CN2CCC3(CCC(CNC(=O)c4ccnn4C)O3)CC2)c(C)c1C (stereo unspecified),.,.,.,i,.,.,
